Screens as filed in PubChem BioAssay.
Shown are actives, neighbours in structure and some others; about 4.2% of the full set was active somewhere.
PLK1 PBD block: qHTS for Inhibitors of PLK1-PDB (polo-like kinase 1 - polo-box domain): Primary Screen | Serine/threonine-protein kinase PLK1 (Homo sapiens), P53350 | Plk1 PBD binding of FITC phosphopeptide, fluorescence polarization | Potency, µM, without a hit: max response, negative = inhibition, hits mostly inhibitors | 360,000 compounds, 2.8% hits | AID 720504, 2013; also: series mostly up to about 57 µM; nearly all actives have a fitted effect of over 65% in size
Sfp inh: qHTS Assay for Inhibitors of Bacillus subtilis Sfp phosphopantetheinyl transferase (PPTase). Potency, µM, without a hit: largest response in the series, negative = inhibition, most hits filed as inhibitors. 4'-phosphopantetheinyl transferase ffp (Bacillus subtilis), Q9F4F7. Biochemical Sfp PPTase activity, qHTS. 310,000 compounds, 3.5% hits;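 also: the enzyme is Sfp with the accession as filed and its product quenches rhodamine fluorescence; 0% = enzyme reaction without inhibitor and -100% = no enzyme wells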
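Fluorescence-quenching assay: 15 nM Sfp-PPTase preincubated 15 min at room temperature with compound, then 5 uM rhodamine-CoA and 12.5 uM BHQ-2-labelled YbbR peptide added. Fluorescence (ex 525/em 598 nm) read at start and after 30 min; difference gives rate.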
VDR inh: Inhibitors of the vitamin D receptor (VDR): qHTS. Vitamin D3 receptor (Homo sapiens), P11473. VDR-SRC2-3 peptide fluorescence polarization, 2 h. Potency, µM, for the others: max response, negative = inhibition, usual class: inhibitors. 400,000 compounds, 0.93% hits. AID 504847, 2011
Target sequence (P11473 whole entry, looked up): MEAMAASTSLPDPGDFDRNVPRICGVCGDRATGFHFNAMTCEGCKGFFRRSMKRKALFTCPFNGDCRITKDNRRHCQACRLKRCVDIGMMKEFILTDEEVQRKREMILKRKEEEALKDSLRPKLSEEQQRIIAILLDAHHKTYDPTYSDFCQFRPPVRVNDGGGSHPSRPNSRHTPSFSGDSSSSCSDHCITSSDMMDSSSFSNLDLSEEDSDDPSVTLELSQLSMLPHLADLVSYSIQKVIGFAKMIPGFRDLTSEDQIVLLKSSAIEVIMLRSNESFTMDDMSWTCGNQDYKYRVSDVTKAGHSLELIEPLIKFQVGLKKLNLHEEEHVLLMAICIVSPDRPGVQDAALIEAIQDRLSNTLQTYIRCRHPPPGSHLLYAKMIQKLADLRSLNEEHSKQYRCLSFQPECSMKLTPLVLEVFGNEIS
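After 23 nl compound addition and a short centrifugation, plates sat for 2 hours at ambient temperature; polarization of fluorescence then indicated loss of VDR binding to peptide SRC2-3.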
ALOX12 inh: Primary qHTS assay for inhibitors of human arachidonate 12S-lipoxygenase (ALOX12): Round 2 | Polyunsaturated fatty acid lipoxygenase ALOX12 (Homo sapiens), P18054 | purified 12hLO, xylenol orange hydroperoxide absorbance | Potency, µM (highest dose often 108 µM), for inactives: at the top dose activity change, negative = inhibition, usual class: inhibitors | 580,000 compounds, 1.1% hits
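Purified human 12hLO at 150 nM in 25 mM Hepes, 0.01% Triton X-100, pH 7.0, preincubated 15 min at room temperature with compound. Reaction started with 40 uM arachidonic acid, 30 min at room temperature. Hydroperoxide measured by Fe-xylenol orange, 573/405 nm absorbance ratio.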
* marks the source's active call; other numbers are inactive results; u = inconclusive; x = no result given; ! = not confirmed by another sample; [ ] = dose if it differs, or a comment. Calls follow the shape of the dose curve; as a rule, active = well fitted curve in the direction sought with a large enough effect; inconclusive = small, poorly fitted or top-dose-only effect, or another doubt; inactive = no such curve, though single readings can be large; an effect the other way counts as inactive or inconclusive. Unless noted, % is scaled to controls: 0 for no effect and ±100 for the full control effect; potency is read from the fitted curve at half-maximal effect.

SMILES | PLK1 PBD block | Sfp inh | VDR inh | ALOX12 inh
CCCCOC(=O)Sc1nc2ccccc2o1 | u | 40µM* | u | -9%
COc1ccccc1CC(=O)NC1CCN(c2cc(C(F)(F)F)nc(C)n2)CC1 | x | x | x | 9%
O=C(CCNC(=O)Cn1cnc2ccccc2c1=O)NCCC1=CCCCC1 | 27µM* | -8% | -10% | 0%
O=C(N/C(=C/c1cccnc1)C(=O)N1CCOCC1)c1ccccc1Cl | -2% | 16% | -6% | 0%
Cc1cccc(-n2c(C)cc(/C=C3\NC(=O)NC3=O)c2C)c1 | 0% | -20% | -9% | -93%
O=[N+]([O-])c1cc2c(cc1/C=N/n1c(-c3ccccn3)n[nH]c1=S)OCO2 | u | 22µM* | -13% | u
NS(=O)(=O)c1ccc(CCNCc2cc(Br)ccc2OCc2ccccc2F)cc1 | -25% | 50µM* | 9% | u
c1ccc2c(-n3cnnn3)cccc2c1 | -5% | -4% | -8% | -20%
Cc1ccc(C(=O)NCc2ccccn2)o1 | 0% | 8% | 2% | 1%
CC(C)(C)NC(=O)NC(=O)CN1CCN(Cc2ccccc2)CC1 | 30µM* | -8% | -3% | -10%
O=C(O)c1ccc(O)c(N2C(=O)Nc3ccccc3N2O)c1 | -8% | u | -4% | 0%
O=C(N/N=C/c1cc(Cl)cc([N+](=O)[O-])c1O)C1CC1 | -12% | 24% | -23% | -27%
COc1ccc(OCC2c3cc(OC)c(OC)cc3CCN2C(=O)C(C)C)cc1 (stereo not given) | 27µM* | 1% | -17% | -6%
Oc1ccc2ccccc2c1SSc1c(O)ccc2ccccc12 | x | x | 10µM* | 1.7µM*
O=C1CN(C(=O)Cn2ccc3ccccc32)CCN1 | x | x | x | -22%
O=C(COc1cnc2ccccc2n1)NCCC1=CCCCC1 | -9% | 10% | -14% | 43%
CC(=O)OCC1=C(C(=O)O)N2C(=O)C(NC(=O)Cc3cccs3)C2SC1 (stereo not given) | x | -52% | x | x
Cn1c(SCC(=O)NC(c2ccccc2)c2ccccc2)nnc1-c1cccs1 | 27µM* | -3% | u | 6%
CCCCC/C=C/C=C1/C(=O)C=C[C@@H]1C/C=C\CCCC(=O)O | x | 56µM*! | 20µM* | -4%[12.5 µM]
COc1ccc(C(=O)Nc2ccc(-c3noc([C@@H]4CCCN4Cc4ccccc4C)n3)cn2)cc1 | x | x | x | 0%
Cc1ccccc1C(=O)Nc1scc(-c2ccc(Br)cc2)c1C(=O)O | 21µM* | x | -1% | u
Nc1ccc2c(c1Br)Cc1ccccc1-2 | -4% | x | 1% | -4%
CCCCOc1cccc(C(=O)Nc2cccc3ccc(C)nc23)c1 | x | x | 23% | -6%
CCC1Sc2ccc(S(=O)(=O)CCC(=O)Nc3ccc(C(=O)OC)cc3)cc2NC1=O (stereo not given) | 15µM* | 15% | u | -12%
O=c1nc(N2CCOCC2)ccn1-c1nc(-c2ccccc2)sc1-c1ccccc1 | 30µM* | -5% | -9% | 0%
SMILES | PLK1 PBD block | Sfp inh | VDR inh | ALOX12 inh
Cc1ccc(N/N=C/c2ccc(F)cc2F)cc1Cl | x | x | x | 10%
CC(C)(C)c1nc[nH]c(=O)c1Br | 7% | 7% | -19% | 8%
CCN(CC(=O)NCc1ccccn1)S(=O)(=O)c1ccc(Cl)cc1 | 27µM* | u | u | 0%
Cc1ccc(C)c(N=Nc2nc3ccccc3n2C)c1 | -9% | -14% | -7% | -10%
CCC1CCCCN1CCCNC(=O)c1ccc2c(c1)N(Cc1ccc(F)cc1)C(=O)c1ccccc1S2=O (stereo not given) | -9% | -9% | -2% | -20%
Cn1c(SCC(=O)N/N=C/c2ccccn2)nnc1-c1ccccc1 | -7% | 45µM* | 18% | 21%
Cc1ccc(Nc2c(-c3ccc(C)o3)nc3ncccn23)cc1 | -4% | 11µM* | -7% | -7%
CC(C)Oc1ccc(S(=O)(=O)N2CCOCC2)cc1NC(=O)C1=NN(c2ccccc2)C(=O)CC1 | 0% | x | -9% | 14%
COC(=O)c1ccc(=O)c2nc3/c(=C/O)c(O)cc(=O)c3[nH]c12 | 19µM* | u | -11% | -11%
O=S(=O)(c1ccc(Cl)cc1)c1ccc(-c2ccc(S(=O)(=O)c3ccc(Cl)cc3)cc2)cc1 | x | x | x | 11µM*
Cc1ccccc1C(=O)Nc1cc(S(=O)(=O)N2CCCCC2)ccc1N1CCN(C)CC1 | 6µM* | -4% | 8% | -26%
CN(C)c1ccc(NC(=O)c2cccc([N+](=O)[O-])c2)c2ccccc12 | -26% | 24% | -5% | 53%
Cc1cccc(Nc2nc(-c3cc4ccccc4oc3=O)cs2)c1 | x | x | x | 40µM*
Cn1cnc(C(=O)N2CCC(F)(c3nc(-c4ccncc4)no3)CC2)c1 | x | x | x | 17%
CN1C(=O)/C(=C\c2cccc(OCc3ccccc3)c2)SC1=S | 1% | -1% | -6% | -29%
C=CCn1c(C)cc(-c2csc(NC(=O)C3=COCCO3)n2)c1C | -7% | x | -19% | -28%
COc1ccc(-c2cc(C(=O)NNC(=S)NC(=O)c3c(-c4ccccc4)noc3C)[nH]n2)cc1 | -11% | 29% | -16% | 11µM*
Cc1ccc(-c2nnnn2-c2ccc(C)cc2)cc1 | 17µM* | 8% | u | u
Cc1ccc(C)c(Cn2c3ccccc3c3cnn(CC(=O)NCCN4CCOCC4)c(=O)c32)c1 | 8% | 5% | -8% | 1%
O=C(C1=C(O)C(=O)N(CC2CCCO2)C1c1ccccc1Cl)c1ccco1 (stereo not given) | -13% | 11% | 7% | 32µM*
CCC1S/C(=N/N=C/c2ccco2)N(Cc2ccccc2C)C1=O (stereo not given) | -5% | -21% | 1% | u
N#C/C(C(=O)CCl)=C(/c1ccc(F)cc1)N1CCOCC1 | x | x | x | 22µM*
CCCCOc1ccc(/C=C2\CCc3cc(OC)ccc3C2=O)cc1OCC | x | x | x | -32%
CC(C)C(=O)NC(=S)Nc1ccccc1N1CCN(C(=O)c2ccc(Cl)cc2)CC1 | -7% | 14% | -13% | 45µM*
Cc1cccc([C@H]2[C@@H]3C=CCC[C@@H]3C(=O)N2Cc2ccccc2)c1 | -10% | u | u | 28µM*
SMILES | PLK1 PBD block | Sfp inh | VDR inh | ALOX12 inh
O=C1c2ccccc2-c2onc3ccc(NCCCn4ccnc4)c1c23 | 1.5µM* | -1% | -25% | x
Cc1noc(-c2cn(C3CCN(C(=O)c4ccc(F)c(F)c4)C3)nn2)n1 (stereo not given) | x | x | x | 12%
CCc1ccc2c(c1)C(NC(C)=O)C(=O)N2CCN1CCOCC1 (stereo not given) | -6% | u | u | 45µM*
CCOc1ccccc1NC(=S)/C(=C(\[O-])c1ccc2c(c1)OCCO2)[n+]1ccc(CC)cc1 | 21µM* | u | 44% | -6%
CCCCOc1cccc(C(=O)NC(=S)Nc2ccc(Cl)c(C(=O)O)c2)c1 | -14% | 7% | -5% | 5.6µM*
CCN1CCN(CC(O)COCC2COc3ccccc3O2)CC1 (stereo not given) | -2% | 14% | -2% | -18%
Cc1ccc(NC(=O)COC(=O)C2CC2(Cl)Cl)cc1C (stereo not given) | 27µM* | 0% | 1% | 0%
